Experimental findings from the supplement of paper PMC4022240 are described below.

± gives the standard deviation.

The labels stand for the following.
T1: HaloTag-ATRX ADD domain (163-292)
T1 chain: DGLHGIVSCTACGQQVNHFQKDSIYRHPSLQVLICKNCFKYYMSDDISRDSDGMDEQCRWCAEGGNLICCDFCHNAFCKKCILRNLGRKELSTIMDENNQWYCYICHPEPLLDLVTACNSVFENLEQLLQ

The target of one experiment is T1, HaloTag-ATRX ADD domain (163-292). The experiment in a line: peptide microarray binding signal (635 nm), min-max normalized on array (fraction of array maximum); higher = stronger binding. Particulars: peptide region: Unmod H2B variant; binder concentration: 50 nM. An outline of the steps: (§1)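 Histone 13-mer peptide–cellulose conjugates were printed in triplicate on nitrocellulose with a Cy3 tracer, then blocked overnight at 4°C. Arrays were probed for 1 h at 4°C with biotin-labelled HaloTag reader fusions (10 nM to 1 μM) plus streptavidin-Alexa Fluor 647, or with rabbit histone antibodies (1:10,000 to 1:2,000) plus anti-rabbit Alexa 647. An Axon GenePix 4000B scanned 635 nm for signal and 532 nm for misprints. Binding signal is the triplicate-spot mean intensity, min-max scaled per library.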
Consider EGTKAVTKYTSAK [Unmod H2B variant E G T K A V T K Y T S A K], for which the “peptide microarray binding signal” value came to 0.0108 ± 0.00025.

Turning to EIQTAVRLLLPGE [Unmod H2B variant E I Q T A V R L L L P G E], the “peptide microarray binding signal” value was determined as 0.0176 ± 0.00047.

For the molecule EGTKAVTKYTSSK [Unmod H2B variant E G T K A V T K Y T S S K], the “peptide microarray binding signal” value turned out to be 0.00473 ± 0.00015.

The experiment is the same for the next values; noted with them: peptide region: Unmod H2B variant; binder concentration: 500 nM.
For EGTKAVTKYTSAK [Unmod H2B variant E G T K A V T K Y T S A K], the “peptide microarray binding signal” value came to 0.0351 ± 0.00073.

On to EIQTAVRLLLPGE [Unmod H2B variant E I Q T A V R L L L P G E], for which the “peptide microarray binding signal” value worked out at 0.041 ± 0.0018.

In the case of EGTKAVTKYTSSK [Unmod H2B variant E G T K A V T K Y T S S K], the “peptide microarray binding signal” value was determined as 0.00681 ± 0.00052.

For a further experiment, the target named is HaloTag-ING2 PHD (mouse Ing2 200-280). The experiment is described as above. Particulars: peptide region: Unmod H2B variant; binder concentration: 10 nM. An outline of the steps: as §1
EGTKAVTKYTSAK [Unmod H2B variant E G T K A V T K Y T S A K]: the “peptide microarray binding signal” value is 0.00776 ± 0.00021.

With EIQTAVRLLLPGE [Unmod H2B variant E I Q T A V R L L L P G E], the “peptide microarray binding signal” value came out at 0.0245 ± 0.0014.

EGTKAVTKYTSSK [Unmod H2B variant E G T K A V T K Y T S S K]: the “peptide microarray binding signal” value stood at 0.00561 ± 0.00046.

Staying with this experiment, now noted: peptide region: Unmod H2B variant; binder concentration: 100 nM.
With EGTKAVTKYTSAK [Unmod H2B variant E G T K A V T K Y T S A K], the “peptide microarray binding signal” value stood at 0.0322 ± 0.0032.

Take EIQTAVRLLLPGE [Unmod H2B variant E I Q T A V R L L L P G E]: the “peptide microarray binding signal” value came to 0.0434 ± 0.0033.

For the molecule EGTKAVTKYTSSK [Unmod H2B variant E G T K A V T K Y T S S K], the “peptide microarray binding signal” value is 0.01276 ± 6.8e-05.

Another experiment addresses anti-H3K4me3 antibody ab8580. The experiment is described as above. Particulars: peptide region: Unmod H2B variant; binder concentration: 1:2,000 dilution. The method in brief: as §1
Regarding EGTKAVTKYTSAK [Unmod H2B variant E G T K A V T K Y T S A K], the “peptide microarray binding signal” value worked out at 0.00196 ± 9.7e-05.

With EIQTAVRLLLPGE [Unmod H2B variant E I Q T A V R L L L P G E], the “peptide microarray binding signal” value was found to be 0.00893 ± 0.00076.

EGTKAVTKYTSSK [Unmod H2B variant E G T K A V T K Y T S S K]: the “peptide microarray binding signal” value was determined as 0.00121 ± 0.00013.

The experiment is the same for the next values; noted with them: peptide region: Unmod H2B variant; binder concentration: 1:10,000 dilution.
With EGTKAVTKYTSAK [Unmod H2B variant E G T K A V T K Y T S A K], the “peptide microarray binding signal” value was determined as 0.0028 ± 0.00015.

Regarding EIQTAVRLLLPGE [Unmod H2B variant E I Q T A V R L L L P G E], the “peptide microarray binding signal” value worked out at 0.0164 ± 0.00068.

As for EGTKAVTKYTSSK [Unmod H2B variant E G T K A V T K Y T S S K], the “peptide microarray binding signal” value was determined as 0.001712 ± 1.6e-05.

The target in the next experiment is anti-H3K9me3 antibody ab8898. The description is as above. Particulars: peptide region: Unmod H2B variant; binder concentration: 1:2,000 dilution. The method in brief:
as §1
For EGTKAVTKYTSAK [Unmod H2B variant E G T K A V T K Y T S A K], the “peptide microarray binding signal” value was 0.000544 ± 1.7e-05.

EIQTAVRLLLPGE [Unmod H2B variant E I Q T A V R L L L P G E]: the “peptide microarray binding signal” value came to 0.00628 ± 0.00047.

Turning to EGTKAVTKYTSSK [Unmod H2B variant E G T K A V T K Y T S S K], the “peptide microarray binding signal” value stood at 0.000468 ± 9e-06.

The experiment is the same for the next values; noted with them: peptide region: Unmod H2B variant; binder concentration: 1:10,000 dilution.
Take EGTKAVTKYTSAK [Unmod H2B variant E G T K A V T K Y T S A K]: the “peptide microarray binding signal” value was determined as 0.00115.

Take EIQTAVRLLLPGE [Unmod H2B variant E I Q T A V R L L L P G E]: the “peptide microarray binding signal” value amounted to 0.0106 ± 0.0002.

As for EGTKAVTKYTSSK [Unmod H2B variant E G T K A V T K Y T S S K], the “peptide microarray binding signal” value was 0.000923 ± 9.6e-06.

The next experiment addresses T1, HaloTag-ATRX ADD domain (163-292). Described as above. Particulars: peptide region: Unmod H3 variant; binder concentration: 50 nM. The method in brief:
as §1
As for ARTKQTARKSTGG [Unmod H3 variant A R T K Q T A R K S T G G], the “peptide microarray binding signal” value came to 0.00445 ± 0.00012.

Take TGGKAPRKQLATK [Unmod H3 variant T G G K A P R K Q L A T K]: the “peptide microarray binding signal” value came to 0.00389 ± 0.00042.

The experiment is the same for the next values; noted with them: peptide region: Unmod H3 variant; binder concentration: 500 nM.
Take ARTKQTARKSTGG [Unmod H3 variant A R T K Q T A R K S T G G]: the “peptide microarray binding signal” value was 0.00991 ± 0.00023.

As to TGGKAPRKQLATK [Unmod H3 variant T G G K A P R K Q L A T K], the “peptide microarray binding signal” value worked out at 0.00729 ± 0.00021.

In another experiment the target is HaloTag-ING2 PHD (mouse Ing2 200-280). The experiment is described as above. Particulars: peptide region: Unmod H3 variant; binder concentration: 10 nM. The method in brief: as §1
Take ARTKQTARKSTGG [Unmod H3 variant A R T K Q T A R K S T G G]: the “peptide microarray binding signal” value came to 0.00824 ± 0.00015.

Consider TGGKAPRKQLATK [Unmod H3 variant T G G K A P R K Q L A T K], for which the “peptide microarray binding signal” value came out at 0.00788 ± 0.00069.

Staying with this experiment, now noted: peptide region: Unmod H3 variant; binder concentration: 100 nM.
Turning to ARTKQTARKSTGG [Unmod H3 variant A R T K Q T A R K S T G G], the “peptide microarray binding signal” value was 0.01502 ± 0.00015.

Consider TGGKAPRKQLATK [Unmod H3 variant T G G K A P R K Q L A T K], for which the “peptide microarray binding signal” value is 0.00985 ± 0.00081.

In another experiment the target is anti-H3K4me3 antibody ab8580. The description is as above. Particulars: peptide region: Unmod H3 variant; binder concentration: 1:2,000 dilution. The method in brief: as §1
Consider ARTKQTARKSTGG [Unmod H3 variant A R T K Q T A R K S T G G], for which the “peptide microarray binding signal” value is 0.0014 ± 4.3e-05.

For the molecule TGGKAPRKQLATK [Unmod H3 variant T G G K A P R K Q L A T K], the “peptide microarray binding signal” value was 0.00126 ± 8.1e-05.

The experiment is the same for the next values; noted with them: peptide region: Unmod H3 variant; binder concentration: 1:10,000 dilution.
With ARTKQTARKSTGG [Unmod H3 variant A R T K Q T A R K S T G G], the “peptide microarray binding signal” value came out at 0.00205 ± 7.6e-05.

As to TGGKAPRKQLATK [Unmod H3 variant T G G K A P R K Q L A T K], the “peptide microarray binding signal” value came out at 0.001541 ± 1.5e-05.

A further experiment has as its target anti-H3K9me3 antibody ab8898. Described as above. The following applies: peptide region: Unmod H3 variant; binder concentration: 1:2,000 dilution. The method in brief: as §1
For the molecule ARTKQTARKSTGG [Unmod H3 variant A R T K Q T A R K S T G G], the “peptide microarray binding signal” value was 0.00101 ± 3.2e-05.

Regarding TGGKAPRKQLATK [Unmod H3 variant T G G K A P R K Q L A T K], the “peptide microarray binding signal” value came to 0.000876 ± 2.6e-05.

The experiment is the same for the next values; noted with them: peptide region: Unmod H3 variant; binder concentration: 1:10,000 dilution.
Regarding ARTKQTARKSTGG [Unmod H3 variant A R T K Q T A R K S T G G], the “peptide microarray binding signal” value worked out at 0.00115.

Regarding TGGKAPRKQLATK [Unmod H3 variant T G G K A P R K Q L A T K], the “peptide microarray binding signal” value came out at 0.000807.
